The record followed here is ChEMBL document CHEMBL3988442, “University of Dundee, Small-Polar-MMV Screening Library” (2021).

For some of these results: Measured potencies and affinities stand elsewhere.

Parameters in all cases: scale not given: direction of the effect not stated beside the values
The target in experiment [1] is Protein translocase subunit SecA (Escherichia coli (strain K12)) (UniProt P10408). Nature of the experiment: Assay to Identify E. coli SecA ATPase Inhibitors. The format is functional. As to conditions: 30 µM.
In experiment [2] the target is T1, Ubiquitin-activating enzyme e1, putative (Leishmania donovani (strain BPK282A1)) (UniProt E9BSI1).
T1 sequence (whole entry): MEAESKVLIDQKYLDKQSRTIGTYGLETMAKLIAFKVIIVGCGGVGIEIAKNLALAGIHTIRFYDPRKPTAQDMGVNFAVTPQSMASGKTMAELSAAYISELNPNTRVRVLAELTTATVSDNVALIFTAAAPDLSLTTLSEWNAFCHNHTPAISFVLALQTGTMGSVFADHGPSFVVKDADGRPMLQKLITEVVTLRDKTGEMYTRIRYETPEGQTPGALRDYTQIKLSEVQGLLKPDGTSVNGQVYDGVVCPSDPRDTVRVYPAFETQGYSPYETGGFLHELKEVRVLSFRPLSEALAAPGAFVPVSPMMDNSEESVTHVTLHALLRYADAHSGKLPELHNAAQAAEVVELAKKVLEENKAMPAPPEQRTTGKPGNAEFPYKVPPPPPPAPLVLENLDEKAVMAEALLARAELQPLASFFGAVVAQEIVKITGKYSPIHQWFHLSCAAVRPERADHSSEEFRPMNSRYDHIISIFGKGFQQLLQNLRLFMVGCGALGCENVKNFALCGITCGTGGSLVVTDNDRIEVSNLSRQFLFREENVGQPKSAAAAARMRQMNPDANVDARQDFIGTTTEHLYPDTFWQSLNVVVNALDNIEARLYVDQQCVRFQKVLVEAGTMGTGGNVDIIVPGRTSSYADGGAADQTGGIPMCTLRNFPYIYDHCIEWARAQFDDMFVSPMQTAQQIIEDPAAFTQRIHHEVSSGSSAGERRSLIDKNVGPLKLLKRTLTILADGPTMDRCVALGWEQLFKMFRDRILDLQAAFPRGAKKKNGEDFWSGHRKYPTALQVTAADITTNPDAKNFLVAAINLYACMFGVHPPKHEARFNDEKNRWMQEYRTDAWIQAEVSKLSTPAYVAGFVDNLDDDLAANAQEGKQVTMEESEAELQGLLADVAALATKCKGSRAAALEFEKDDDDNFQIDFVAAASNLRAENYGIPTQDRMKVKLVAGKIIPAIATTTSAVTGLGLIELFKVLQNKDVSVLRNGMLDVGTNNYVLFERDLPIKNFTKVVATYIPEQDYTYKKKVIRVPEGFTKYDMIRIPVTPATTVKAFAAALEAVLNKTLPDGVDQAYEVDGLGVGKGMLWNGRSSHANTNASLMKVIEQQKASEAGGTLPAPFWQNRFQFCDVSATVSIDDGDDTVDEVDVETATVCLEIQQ
Nature of the experiment: Leishmania donovani Ubiquitin Activating Enzyme (LdE1). Type of experiment: functional. As to conditions: 30 µM.

In experiment [3] the target is Sialic acid-binding Ig-like lectin 9 (Homo sapiens) (UniProt Q9Y336). Briefly: Hs-Siglec9 ALPHAscreen SOP 20170721. As to conditions: 10 µM. In general terms: In Alpha technology, singlet oxygen from a donor bead excites a nearby acceptor bead.
The subject of the next experiment is Trypanosoma cruzi. Nature of the experiment: Trypanosoma cruzi phosphomannomutase and mannose-1-phosphate guanylyltransferase assay. Type of experiment: functional. As to conditions: 10 µM.
Experiment [4] has as its target T2, Arginase-2, mitochondrial (Homo sapiens) (UniProt P78540).
T2 sequence (whole entry): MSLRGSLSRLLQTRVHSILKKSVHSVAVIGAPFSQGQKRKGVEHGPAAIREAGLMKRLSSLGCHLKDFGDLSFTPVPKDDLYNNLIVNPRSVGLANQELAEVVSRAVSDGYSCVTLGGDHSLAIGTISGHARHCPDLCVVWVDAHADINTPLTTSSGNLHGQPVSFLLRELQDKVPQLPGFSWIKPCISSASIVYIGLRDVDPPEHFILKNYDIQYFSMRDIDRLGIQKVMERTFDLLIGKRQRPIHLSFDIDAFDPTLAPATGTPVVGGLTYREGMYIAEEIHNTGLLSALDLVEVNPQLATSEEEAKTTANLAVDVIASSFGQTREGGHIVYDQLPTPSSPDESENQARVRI
Briefly: in vitro enzyme assay to detect the production of urea directly proportional to the activity of Arginase II. Also: in the data most compounds retested in dose-response had high values. Type of experiment: functional. As to conditions: 33.3 µM.

Experiment [5] addresses T3, Proteasome subunit beta (Trypanosoma cruzi) (UniProt O96673).
T3 sequence (whole entry): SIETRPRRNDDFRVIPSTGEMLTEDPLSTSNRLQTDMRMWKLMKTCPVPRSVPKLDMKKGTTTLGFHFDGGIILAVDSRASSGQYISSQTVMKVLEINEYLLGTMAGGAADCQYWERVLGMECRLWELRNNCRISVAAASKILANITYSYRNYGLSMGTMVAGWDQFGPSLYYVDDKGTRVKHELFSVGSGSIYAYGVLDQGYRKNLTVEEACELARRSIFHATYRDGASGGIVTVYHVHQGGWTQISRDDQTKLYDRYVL
Briefly: Trypanosoma cruzi proteasome chymotrypsin-like activity (TcProtChymo) assay. Also: in the data most compounds retested in dose-response had high values. Type of experiment: functional. As to conditions: 9.37 µM.

The species entered for a further experiment is Homo sapiens. Nature of the experiment: To identify inhibition of the IFN signalling (Jak-Stat) pathway via expression of an eGFP reporter gene under the control of an IFN-stimulated response element (ISRE) containing MxA promoter. The format is functional. As to conditions: 30 µM. For orientation: Reporter assays use an easily measured gene product as a stand-in for the process of interest.

Experiment [6] concerns the target T4, Tyrosyl-tRNA synthetase, putative (Trypanosoma cruzi (strain CL Brener)) (UniProt Q4DSP6).
T4 sequence (whole entry): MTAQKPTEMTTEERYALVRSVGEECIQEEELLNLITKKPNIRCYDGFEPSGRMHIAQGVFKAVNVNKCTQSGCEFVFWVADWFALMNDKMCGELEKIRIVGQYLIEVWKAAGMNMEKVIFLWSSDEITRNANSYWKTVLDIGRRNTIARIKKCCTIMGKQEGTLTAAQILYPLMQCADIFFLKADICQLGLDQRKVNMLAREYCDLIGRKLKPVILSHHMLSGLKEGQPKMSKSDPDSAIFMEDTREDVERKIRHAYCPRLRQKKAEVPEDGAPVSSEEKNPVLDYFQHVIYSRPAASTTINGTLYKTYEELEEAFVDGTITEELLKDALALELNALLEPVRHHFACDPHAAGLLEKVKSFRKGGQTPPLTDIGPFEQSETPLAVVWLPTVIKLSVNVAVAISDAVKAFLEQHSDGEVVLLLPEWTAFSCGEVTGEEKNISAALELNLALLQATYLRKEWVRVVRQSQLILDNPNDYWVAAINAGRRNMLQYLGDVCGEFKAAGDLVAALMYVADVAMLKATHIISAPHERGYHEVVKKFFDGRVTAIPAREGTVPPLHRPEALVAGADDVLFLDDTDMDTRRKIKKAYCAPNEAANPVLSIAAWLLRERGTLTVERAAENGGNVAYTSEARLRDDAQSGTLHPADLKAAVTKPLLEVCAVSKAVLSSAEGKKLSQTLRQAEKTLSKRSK
Nature of the experiment: Trypanosoma cruzi tyrosyl tRNA synthetase (TcYRS) _High Tyrosine SOP. Also: in the data most compounds retested in dose-response had high values. Type of experiment: functional. As to conditions: 30 µM.

Experiment [7] concerns the target T4, Tyrosyl-tRNA synthetase, putative (Trypanosoma cruzi (strain CL Brener)). Briefly: Trypanosoma cruzi tyrosyl tRNA synthetase (TcYRS) SOP. Type of experiment: functional. As to conditions: 30 µM.
Experiment [8] deals with Chromo domain-containing protein 1 (Saccharomyces cerevisiae (strain ATCC 204508 / S288c) (Baker's yeast)) (UniProt P32657). Nature of the experiment: ScCHD-1 Enzyme Inhibition Assay. Also: in the data most compounds retested in dose-response had high values. Type of experiment: functional. As to conditions: 30 µM.
Sequence of Chromo domain-containing protein 1 (Saccharomyces cerevisiae (strain ATCC 204508 / S288c) (Baker's yeast)) (P32657 whole entry, the tested form may be a part): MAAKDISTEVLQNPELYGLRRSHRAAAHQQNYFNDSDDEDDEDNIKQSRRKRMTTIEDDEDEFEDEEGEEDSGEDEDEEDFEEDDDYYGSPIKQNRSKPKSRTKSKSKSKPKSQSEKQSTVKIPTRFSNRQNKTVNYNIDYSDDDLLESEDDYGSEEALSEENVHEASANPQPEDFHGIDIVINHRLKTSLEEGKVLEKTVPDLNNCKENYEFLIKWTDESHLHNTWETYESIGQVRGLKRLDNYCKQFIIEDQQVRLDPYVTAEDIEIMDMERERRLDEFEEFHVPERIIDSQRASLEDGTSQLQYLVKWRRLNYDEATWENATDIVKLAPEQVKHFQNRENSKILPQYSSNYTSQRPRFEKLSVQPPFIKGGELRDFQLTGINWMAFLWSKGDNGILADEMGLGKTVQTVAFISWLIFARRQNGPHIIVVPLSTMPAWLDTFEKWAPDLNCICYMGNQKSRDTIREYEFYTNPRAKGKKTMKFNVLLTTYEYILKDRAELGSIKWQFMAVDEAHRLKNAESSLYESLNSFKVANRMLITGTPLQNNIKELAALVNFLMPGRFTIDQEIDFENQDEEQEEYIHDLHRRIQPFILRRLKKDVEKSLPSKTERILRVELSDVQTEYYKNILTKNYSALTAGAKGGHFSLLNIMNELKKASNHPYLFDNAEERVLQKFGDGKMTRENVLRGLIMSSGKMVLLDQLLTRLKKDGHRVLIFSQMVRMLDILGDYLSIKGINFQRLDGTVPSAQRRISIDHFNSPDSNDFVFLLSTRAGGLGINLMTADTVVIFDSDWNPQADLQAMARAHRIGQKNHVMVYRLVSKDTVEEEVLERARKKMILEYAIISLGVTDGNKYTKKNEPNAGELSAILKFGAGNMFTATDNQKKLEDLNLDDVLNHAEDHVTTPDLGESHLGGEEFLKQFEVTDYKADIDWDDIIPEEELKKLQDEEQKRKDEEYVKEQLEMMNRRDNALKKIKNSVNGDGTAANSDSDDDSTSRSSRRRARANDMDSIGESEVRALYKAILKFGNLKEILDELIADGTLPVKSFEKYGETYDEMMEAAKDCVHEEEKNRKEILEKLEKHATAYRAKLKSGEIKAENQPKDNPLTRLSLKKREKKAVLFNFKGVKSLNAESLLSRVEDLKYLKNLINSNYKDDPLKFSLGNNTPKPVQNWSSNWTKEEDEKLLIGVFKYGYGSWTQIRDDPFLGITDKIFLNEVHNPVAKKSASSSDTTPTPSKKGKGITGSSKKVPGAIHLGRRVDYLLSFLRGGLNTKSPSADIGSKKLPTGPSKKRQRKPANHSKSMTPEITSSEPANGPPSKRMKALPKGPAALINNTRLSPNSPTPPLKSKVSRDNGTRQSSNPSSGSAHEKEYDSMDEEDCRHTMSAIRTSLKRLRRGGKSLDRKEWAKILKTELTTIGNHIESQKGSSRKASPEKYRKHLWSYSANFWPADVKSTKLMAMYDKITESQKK

Sequence of Sialic acid-binding Ig-like lectin 9 (Homo sapiens) (Q9Y336 whole entry): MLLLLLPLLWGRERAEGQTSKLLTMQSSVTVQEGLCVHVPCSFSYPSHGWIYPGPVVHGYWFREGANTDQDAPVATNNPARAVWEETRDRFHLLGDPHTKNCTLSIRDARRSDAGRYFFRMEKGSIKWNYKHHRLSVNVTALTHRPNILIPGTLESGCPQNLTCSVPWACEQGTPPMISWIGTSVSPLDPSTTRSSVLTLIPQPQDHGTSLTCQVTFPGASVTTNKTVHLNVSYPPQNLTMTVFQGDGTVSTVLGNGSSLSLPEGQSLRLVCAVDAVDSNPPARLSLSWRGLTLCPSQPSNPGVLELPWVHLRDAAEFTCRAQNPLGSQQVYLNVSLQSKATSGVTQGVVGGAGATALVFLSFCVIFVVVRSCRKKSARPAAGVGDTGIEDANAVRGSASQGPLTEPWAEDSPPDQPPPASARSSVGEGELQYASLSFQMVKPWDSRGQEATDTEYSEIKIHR
Sequence of Protein translocase subunit SecA (Escherichia coli (strain K12)) (P10408 whole entry): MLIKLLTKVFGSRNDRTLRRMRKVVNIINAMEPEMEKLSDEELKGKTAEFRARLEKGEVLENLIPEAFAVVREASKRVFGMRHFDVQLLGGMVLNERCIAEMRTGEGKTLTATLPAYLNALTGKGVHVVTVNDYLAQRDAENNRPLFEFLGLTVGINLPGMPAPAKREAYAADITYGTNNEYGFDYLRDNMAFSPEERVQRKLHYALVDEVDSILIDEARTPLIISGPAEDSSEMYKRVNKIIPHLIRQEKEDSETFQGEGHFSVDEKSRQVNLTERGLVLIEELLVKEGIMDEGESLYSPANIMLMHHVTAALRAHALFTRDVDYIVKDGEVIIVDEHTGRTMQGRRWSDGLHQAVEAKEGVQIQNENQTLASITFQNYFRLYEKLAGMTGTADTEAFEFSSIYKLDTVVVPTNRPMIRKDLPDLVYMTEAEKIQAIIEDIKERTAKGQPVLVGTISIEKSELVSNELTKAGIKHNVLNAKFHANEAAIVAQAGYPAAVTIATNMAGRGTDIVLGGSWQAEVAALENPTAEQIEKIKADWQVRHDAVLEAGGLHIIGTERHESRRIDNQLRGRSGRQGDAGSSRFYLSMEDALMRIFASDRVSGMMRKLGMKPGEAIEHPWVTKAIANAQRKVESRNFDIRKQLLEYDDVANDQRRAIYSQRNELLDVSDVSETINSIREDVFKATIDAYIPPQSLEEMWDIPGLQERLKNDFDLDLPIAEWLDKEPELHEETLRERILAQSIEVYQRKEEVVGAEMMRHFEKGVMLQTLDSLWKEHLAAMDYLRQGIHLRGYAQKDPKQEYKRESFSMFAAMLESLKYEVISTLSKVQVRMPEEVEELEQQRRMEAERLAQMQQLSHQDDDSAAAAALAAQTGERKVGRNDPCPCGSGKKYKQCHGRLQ

Take `CCN1CCn2nc(CCC(=O)N3CCCC3)cc2C1`: the Percent Effect in [1] was -6.01%; in experiment [2], 2.7%; in experiment [3] it was 0.796%; in the experiment with Trypanosoma cruzi, -3.98%; in experiment [4], 0.35%; in [5], 19%. Moreover, the Percent Effect was 8.04% in the experiment listed under Homo sapiens, 5.85% in [6], 14.6% in experiment [7] and -5.3% in experiment [8].

Consider `Cc1csc(N2CCCN(C(=O)c3cnns3)CC2)n1`, for which the Percent Effect in experiment [1] is -2.47%; in experiment [2], -2.67%; in experiment [3], -0.659%; in the experiment on Trypanosoma cruzi it was -0.803%; in [4] it was -1.33%; in [5], -0.255%. For the same molecule, the Percent Effect in the experiment filed under Homo sapiens was -0.448%; in experiment [6], 0.526%; in experiment [7], 0%; in [8], 4.48%.

Turning to `Cn1cc(CN2CCCN(C(=O)c3cn4ccccc4n3)CC2)cn1`, the Percent Effect is -2.59% in [1]; 25.6% in experiment [2]; -16.8% in experiment [3]; 4.04% in the experiment with Trypanosoma cruzi; -0.41% in [4]; 20.1% in [5]. In addition, the Percent Effect turned out to be 13.6% in the experiment listed under Homo sapiens, 3.35% in [6], 22.9% in experiment [7] and 15.2% in experiment [8].

For the molecule `Cc1cccc(N2CC[C@@H]3CN(Cc4csc(C)n4)CCO[C@@H]3C2)n1`, the Percent Effect is -6.02% in experiment [1]; -14.3% in experiment [2]; -1.28% in [3]; 6.52% with Trypanosoma cruzi; -6.88% in [4]; 7.15% in [5]. In addition, the Percent Effect in the experiment filed under Homo sapiens was -15.6%; in experiment [6], 1.58%; in [7] it was -5.13%; in experiment [8], -0.609%.

Turning to `CCc1[nH]ncc1C(=O)N1CCCC(n2cccn2)C1` (stereo not given), the Percent Effect was -3.15% in [1]; 13.3% in [2]; 7.05% in experiment [3]; -2.21% in the experiment with Trypanosoma cruzi; 4.88% in [4]; 7.38% in experiment [5]. Besides, the Percent Effect was -9.13% in the experiment filed under Homo sapiens, 4.74% in experiment [6], 15.4% in [7] and -7.04% in experiment [8].

Turning to `O=S(=O)(c1ccccc1Cl)N1CCc2nc(C3CCNCC3)ncc2C1`, the Percent Effect is -4.22% in [1]; 1.33% in experiment [2]; 8.22% in experiment [3]; 3.75% in the experiment with Trypanosoma cruzi; -1.33% in [4]; 12.2% in experiment [5]. For the same molecule, the Percent Effect in the experiment filed under Homo sapiens was 34.8%; in [6] it was 6.35%; in experiment [7], 12.5%; in [8], -26.2%.

Consider `O=C(NCc1ccccc1)[C@H]1C[C@@H]2CN(S(=O)(=O)C3CC3)C[C@H]1O2`, for which the Percent Effect in experiment [1] is -3.6%; in [2] it was 1.3%; in experiment [3], -4.1%; in the experiment on Trypanosoma cruzi, -3.99%; in [4], -1.22%; in experiment [5], 14.4%. Further, the Percent Effect in the experiment listed under Homo sapiens came to 14.4%; in [6], 3.68%; in [7], 7.69%; in [8] it was 1.77%.

As for `CN1CCC/C1=N\S(=O)(=O)c1ccc(NC(=O)c2ccc(F)cc2)cc1`, the Percent Effect was found to be 1.02% in experiment [1]; 26% in [2]; 3.66% in experiment [3]; 6.34% in the experiment on Trypanosoma cruzi; 28.5% in experiment [4]; 9.82% in experiment [5]. The Percent Effect in the experiment filed under Homo sapiens was 14.2%; in [6], 5.88%; in experiment [7], 28.2%; in experiment [8] it was -9.94%.

As for `CCC(NC(=O)CC(F)(F)F)c1ccccc1OCC(=O)N1CCCC1` (stereo not given), the Percent Effect is -0.84% in [1]; 15.4% in [2]; -4.51% in experiment [3]; -0.845% with Trypanosoma cruzi; 0% in [4]; 13.4% in experiment [5]. Besides, the Percent Effect in the experiment listed under Homo sapiens is -7.93%; in [6], 7.18%; in experiment [7], 20.5%; in [8], -2.48%.

In the case of `CCCn1nc2c(cc1=O)CN(CC(=O)Nc1nnc(C)s1)CC2`, the Percent Effect is -7.9% in [1]; 13% in [2]; 10.3% in experiment [3]; -3.92% in the experiment on Trypanosoma cruzi; 3.07% in experiment [4]; 11.8% in experiment [5]. Besides, the Percent Effect in the experiment listed under Homo sapiens was 1.49%; in experiment [6], 2.94%; in experiment [7], 9.41%; in [8], -8.62%.

In the case of `Cc1nnc(NC(=O)CN2CCCC(Cn3cncn3)C2)s1` (stereo not given), the Percent Effect was -3.75% in [1]; 10.7% in experiment [2]; 7.25% in experiment [3]; 1.41% with Trypanosoma cruzi; 6.21% in experiment [4]; 12.3% in [5]. The Percent Effect in the experiment listed under Homo sapiens is -17.8%; in experiment [6], 5.79%; in experiment [7], 10.3%; in experiment [8] it was -8.83%.

As to `Cc1ncc2c(n1)CN(Cc1nc3ccccc3o1)CC2`, the Percent Effect in [1] is -2.9%; in [2], 8%; in [3], 3.11%; in the experiment on Trypanosoma cruzi it was 4.02%; in experiment [4], -2.22%; in experiment [5], 3.31%. The Percent Effect was -20.5% in the experiment filed under Homo sapiens, 25.8% in experiment [6], 28.2% in experiment [7] and -12.9% in [8].

On to `Cn1ncc(C(=O)N2CCCC(n3cccn3)C2)c1C1CC1` (stereo not given), for which the Percent Effect in [1] is -4.48%; in experiment [2], 10.7%; in experiment [3] it was 0.531%; in the experiment on Trypanosoma cruzi, -3.61%; in [4], 3.1%; in experiment [5] it was 11.6%. The Percent Effect was 8.56% in the experiment filed under Homo sapiens, 2.63% in experiment [6], 5.13% in [7] and -7.06% in [8].
